About 83,000 compounds went through this panel and 20% of them were active in at least one assay; those are over-represented in the sample as a whole.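 Method: cells in 96-well plates; compound added at one concentration; 48 h incubation; percent growth measured; values under 10 scored active.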 A number with no mark means an inactive call. Calls of active or inactive are those of the source.
Assays:
Assay in all cases: NCI-60 one-dose screen, 48 h (100 = growth as untreated, 0 = no growth, -100 = all killed)
Settings in all cases: 10 µM unless noted
[1] = tested on: HCT-15 colon
[2] = tested on: HT29 colon
[3] = tested on: SNB-75 CNS
[4] = tested on: SNB-19 CNS
[5] = tested on: U251 CNS
[6] = tested on: PC-3 prostate
[7] = tested on: SK-MEL-5 melanoma
[8] = tested on: UACC-62 melanoma
[9] = tested on: LOX IMVI melanoma
[10] = tested on: SK-MEL-28 melanoma

Row | SMILES | growth [1] | growth [2] | growth [3] | growth [4] | growth [5] | growth [6] | growth [7] | growth [8] | growth [9] | growth [10]
1 | O=C1CC(c2ccsc2)c2snc(-c3ccc(Cl)cc3)c2N1 (stereo not drawn) | 21.9% | 3.6% (active) | -6.98% (active) | 64.4% | 27.7% | 24% | 18.1% | 30.8% | 51.8% | 45.4%
2 | COc1cc(-c2nc(SC(C)C)nc(Nc3ccccc3C)c2C#N)cc(OC)c1OC | 102% | 109% | 108% | 100% | 108% | 104% | 102% | 97.2% | 102% | 107%
3 | Brc1ccc(Br)nn1 | -100% (active) | -37.2% (active) | 37.7% | 17.7% | -67.5% (active) | -36.8% (active) | 8.56% (active) | 31.9% | -93.7% (active) | -75.9% (active)
4 | O=C(N/N=C/c1ccc(F)cc1)c1[nH]c2ccc(I)cc2c1-c1ccccc1 | 18.7% | 12.5% | 51.7% | 12% | 20.4% | 20.6% | -30% (active) | 35.2% | 25.8% | 67.9%
5 | COc1cc(/C=C2\C(=O)N(c3c(Cl)cccc3Cl)c3ccccc32)cc(OC)c1O | 30.7% | 22.6% | 61.7% | 52.4% | 22.4% | 15.2% | 32.3% | 47.5% | 2.06% (active) | 58.8%
6 | O=C1c2c(c3c4cc(Br)ccc4[nH]c3c3ccc4ccccc4c23)C(=O)N1O | 85.4% | 30% | 79.8% | 85.1% | 68.5% | 79% | 96.7% | 59.9% | 67.8% | 106%
7 | Cc1cc(C)c(S(=O)O)c(C)c1 | 111% | 100% | 86.6% | 102% | 105% | 94.6% | 105% | 102% | 93.9% | 113%
8 | COc1ccc(S(=O)(=O)ON=C2C=C(C)C(=O)C(C)=C2)cc1 | 85.9% | 93.3% | 69.1% | 113% | 94.4% | 86% | 98.2% | 91.2% | 62% | 96.8%
9 | Cc1cc(=O)oc2c1ccc1oc(C(=O)c3ccccc3)c(C)c12 | 64% | 51.8% | 103% | 103% | 83.9% | 86.4% | 84.3% | 80.8% | 80.5% | 105%
10 | COc1ccc(/C=C(\C#N)c2cc3ccccc3n2C)cc1 | 23.9% | 9.49% (active) | 1.11% (active) | 32.8% | 15.9% | 38.8% | 23.2% | 38.3% | 39.4% | 62.1%
11 | Cc1ccc(S(=O)(=O)N2CCc3ccc(O)c4c3C2CCc2ccccc2-4)cc1 (stereo not drawn) | 102% | 100% | 91.6% | 98.9% | 102% | 95.4% | 105% | 90.2% | 98.7% | 107%
12 | CCCCc1ccc(C(O)(CCN2CC3CCC(CC3)C2)c2ccccc2)cc1 (stereo not drawn) | 65.7% | 68.8% | 116% | 108% | 83.3% | 94.3% | 101% | 108% | 103% | 102%
13 | COc1ccc(-c2csc3c2-n2cccc2C3=O)cc1O | 17.4% | 23.9% | 46.5% | 41.4% | 4.86% (active) | 17.2% | – | 29.4% | 22.5% | 61.5%
14 | COc1cc(C(F)(F)F)ccc1-c1cc(-c2ccc(F)cc2)n[nH]1 | 73.3% | 92.5% | 74.4% | 77.9% | 80% | 76% | – | 83.9% | 96.9% | 102%
15 | COc1cc(C2CC(=O)Nc3c2ccc2ccccc32)cc(Br)c1OC (stereo not drawn) | 27.9% | -6.29% (active) | -18.6% (active) | 39% | 18.6% | 15.2% | – | 12.1% | 25.1% | 43.6%
16 | CC(C)NCC(O)COc1ccc(CCOCC2CC2)cc1 (stereo not drawn) | 107% | 97.9% | 99.3% | 106% | 99.4% | 80% | 95% | 110% | – | 118%
17 | CN1CCn2c(c(Sc3ccc(C(=O)NO)cc3)c3ccccc32)C1=O | 14.6% | 44.3% | -17.2% (active) | -26.4% (active) | -60.5% (active) | -35.2% (active) | – | -61.4% (active) | -44.2% (active) | -33.4% (active)
18 | NC(=O)c1cc(Cl)ccc1NC(=O)COc1ccccc1 | 33.3% | 17.6% | 36.5% | 64.7% | 39.7% | 47.3% | – | 56.7% | 59.4% | 69.3%
19 | Cc1ccc2nc(NC(=O)CSC(=S)N3CCN(C)CC3)sc2c1 | 102% | 106% | 90.8% | 108% | 108% | 95.6% | 107% | – | -72.3% (active) | 116%
20 | CC(=O)N(CC(O)CO)c1c(I)c(C(=O)NCCO)c(I)c(C(=O)NCC(O)CO)c1I (stereo not drawn) | 96.4% | 99.9% | 95.6% | 106% | 100% | 81.3% | 91.7% | 111% | – | 112%
21 | COc1ccc(OC2=C(C#N)C(=N)N3c4ccccc4Sc4ccccc4C3N2)cc1 (stereo not drawn) | 105% | 119% | 69% | 97.8% | 105% | 88.9% | – | 69.6% | 87.4% | 76.4%
22 | CCSc1nnc2c3cc(Br)ccc3n(C)c2n1 | 96.7% | 104% | 92.6% | 109% | 101% | 81% | – | 103% | 96% | 123%
23 | NC(=O)c1cc(I)ccc1NC(=O)COc1ccc(Cl)cc1Cl | 62.8% | 85.1% | 113% | 98.7% | 89.5% | 86.4% | – | 83.1% | 93.3% | 99.3%
24 | COc1ccc(OC)c(C2C(C#N)=C(N)Oc3cc(O)ccc32)c1 (stereo not drawn) | 94.4% | 95.4% | 91.5% | 102% | 99% | 95.5% | – | 91.9% | 100% | 103%
25 | COCCOC1=C(Cl)C(=O)c2ccccc2C1=O | 13% | 99% | 8.63% (active) | 88.4% | 8.18% (active) | 18.7% | -7.27% (active) | – | 22.1% | 13.7%
26 | O=S(=O)(/N=C1C=C/C(=N\S(=O)(=O)c2ccccc2)c2ccccc2\1)c1ccccc1 | 106% | 118% | 96.1% | 116% | 92.6% | 79.6% | – | 104% | 68.9% | 101%
27 | C=CC(=O)N1CC2(CCC(n3nc(-c4ccc(Oc5ccccc5)cc4)c4c(N)ncnc43)CC2)C1 | -60.5% (active) | -60.3% (active) | -69.5% (active) | -0.912% (active) | -73.8% (active) | -19.6% (active) | – | -90.7% (active) | -65% (active) | -67.9% (active)
28 | Cc1ccc2nc(NC(=O)CSC(=S)N3CCN(Cc4ccccc4)CC3)sc2c1 | -37% (active) | -62.7% (active) | -93.2% (active) | -22.2% (active) | -46.3% (active) | -40.2% (active) | -96.4% (active) | – | -41.3% (active) | -60% (active)
29 | COc1cccc(C2CC(=O)Nc3cc4c(cc32)CCC4)c1OC (stereo not drawn) | 36.4% | 9.41% (active) | 35.3% | 80.8% | 42.4% | 69.3% | – | 52.1% | 59.6% | 68.9%
